From PubChem BioAssay AID1159580 (chemical genetic matrix, 2015)
Several values for one entry are separate records, joined by “and”; a condition that tells them apart may be missing. Identical values can stand only once. Out of some 5,500 compounds screened, about 2,000 (36%) were called active. About 18% were inconclusive and are not listed. No stated cut-off is given here; in the data, active means normalized growth mostly below about 0.91 (no sharp cut-off); inconclusive means no clear call, values can overlap the other calls; inactive means mostly above about 0.92. The list shows a part of the results.

Assay: chemical genetic growth profiling, strain panel (AID 1159580);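 further: tested at 20 µM; growth read once vehicle control cultures reached saturation at 30 °C; 1 = growth at the plate median or of vehicle wells; lower values mean less growth of the strain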
Conditions: growth OD

Measured: normalized growth

Cn1c(=O)c2c(ncn2C)n(C)c1=O
active: S. cerevisiae deletion strains, locus YLR221C, strain rsa3, hits give low values 0.89
inactive: S. cerevisiae deletion strains, locus YJR043C, strain POL32, hits give low values 1.02 | S. cerevisiae deletion strains, locus YJR066W, strain TOR1, hits give low values 0.97 | S. cerevisiae deletion strains, locus YJR075W, strain HOC1, hits give low values 1 | S. cerevisiae deletion strains, locus YKL009W, strain mrt4, hits give low values 1.03 | S. cerevisiae deletion strains, locus YKL068W, hits give low values 1.01 | S. cerevisiae deletion strains, locus YKL085W, strain MDH1 (second series), hits give low values 0.991 | S. cerevisiae deletion strains, locus YKL085W, strain MDH1, hits give low values 0.991 | S. cerevisiae deletion strains, locus YKL160W, strain elf1, hits give low values 1.02 | S. cerevisiae deletion strains, locus YKR001C, strain vps1, hits give low values 1 | S. cerevisiae deletion strains, locus YKR026C, strain gcn3, hits give low values 0.965 | S. cerevisiae deletion strains, locus YKR091W, strain srl3, hits give low values 0.969 | S. cerevisiae deletion strains, locus YLL001W, strain dnm1, hits give low values 0.932 | S. cerevisiae deletion strains, locus YLL026W, hits give low values 0.962 | S. cerevisiae deletion strains, locus YLL041C, strain sdh2, hits give low values 0.976 | S. cerevisiae deletion strains, locus YLR027C, strain aat2, hits give low values 0.976 | S. cerevisiae deletion strains, locus YLR039C, strain RIC1, hits give low values 0.989 | S. cerevisiae deletion strains, locus YLR058C, strain SHM2, hits give low values 1 | S. cerevisiae deletion strains, locus YLR102C, strain apc9, hits give low values 1.01 | S. cerevisiae deletion strains, locus YLR113W, strain HOG1, hits give low values 1.04 | S. cerevisiae deletion strains, locus YLR258W, strain gsy2, hits give low values 0.976 | S. cerevisiae deletion strains, locus YLR262C, strain YPT6 (second series), hits give low values 0.996 | S. cerevisiae deletion strains, locus YLR262C, strain YPT6, hits give low values 0.988 | S. cerevisiae deletion strains, locus YLR268W, strain sec22, hits give low values 1.03 | S. cerevisiae deletion strains, locus YLR320W, strain mms22, hits give low values 0.987 | S. cerevisiae deletion strains, locus YLR330W, strain CHS5, hits give low values 0.999 | S. cerevisiae deletion strains, locus YLR342W, strain FKS1 (second series), hits give low values 1.03 | S. cerevisiae deletion strains, locus YLR342W, strain FKS1, hits give low values 0.983 | S. cerevisiae deletion strains, locus YLR357W, strain rsc2, hits give low values 0.98 | S. cerevisiae deletion strains, locus YLR370C, strain arc18, hits give low values 0.936 | S. cerevisiae deletion strains, locus YLR371W, strain rom2, hits give low values 0.989 | S. cerevisiae deletion strains, locus YLR384C, strain iki3, hits give low values 0.97 | S. cerevisiae deletion strains, locus YLR418C, strain cdc73, hits give low values 0.947 | S. cerevisiae deletion strains, locus YML016C, strain PPZ1, hits give low values 0.995 | S. cerevisiae deletion strains, locus YML032C, strain rad52, hits give low values 1.01 | S. cerevisiae deletion strains, locus YML120C, strain ndi1, hits give low values 0.926 | S. cerevisiae deletion strains, locus YML124C, strain tub3, hits give low values 1 | S. cerevisiae deletion strains, locus YMR058W, strain fet3, hits give low values 0.96 | S. cerevisiae deletion strains, locus YMR078C, strain ctf18, hits give low values 0.995 | S. cerevisiae deletion strains, locus YMR125W, strain sto1, hits give low values 0.954 | S. cerevisiae deletion strains, locus YMR129W, hits give low values 0.988 | S. cerevisiae deletion strains, locus YMR205C, strain PFK2, hits give low values 0.991 | S. cerevisiae deletion strains, locus YMR223W, strain ubp8, hits give low values 1 | S. cerevisiae deletion strains, locus YMR231W, strain pep5, hits give low values 0.987 | S. cerevisiae deletion strains, locus YMR307W, strain GAS1, hits give low values 0.974 and 0.988 | S. cerevisiae deletion strains, locus YNL067W, strain RPL9B, hits give low values 1 | S. cerevisiae deletion strains, locus YNL071W, strain lat1, hits give low values 0.995 | S. cerevisiae deletion strains, locus YNL128W, strain TEP1, hits give low values 0.997 | S. cerevisiae deletion strains, locus YNL175C, strain NOP13, hits give low values 1.02 | S. cerevisiae deletion strains, locus YNL183C, strain NPR1, hits give low values 0.987 | S. cerevisiae deletion strains, locus YNL197C, strain WHI3, hits give low values 1.12 | S. cerevisiae deletion strains, locus YNL209W, strain ssb2, hits give low values 0.959 | S. cerevisiae deletion strains, locus YNL224C, strain SQS1, hits give low values 1.01 | S. cerevisiae deletion strains, locus YNL233W, strain BNI4, hits give low values 0.984 | S. cerevisiae deletion strains, locus YNL248C, strain rpa49, hits give low values 1.03 | S. cerevisiae deletion strains, locus YNL250W, strain rad50, hits give low values 1.01 | S. cerevisiae deletion strains, locus YNL271C, strain bni1, hits give low values 1.01 | S. cerevisiae deletion strains, locus YNL298W, strain CLA4, hits give low values 1.01 | S. cerevisiae deletion strains, locus YNL307C, strain MCK1, hits give low values 1 | S. cerevisiae deletion strains, locus YNL322C, strain KRE1 (second series), hits give low values 0.963 | S. cerevisiae deletion strains, locus YNL322C, strain KRE1, hits give low values 0.995 | S. cerevisiae deletion strains, locus YNR049C, strain mso1, hits give low values 0.956 | S. cerevisiae deletion strains, locus YNR052C, strain pop2, hits give low values 1 | S. cerevisiae deletion strains, locus YOL006C, strain TOP1, hits give low values 1.04 | S. cerevisiae deletion strains, locus YOL012C, strain htz1 0.798 | S. cerevisiae deletion strains, locus YOL147C, strain pex11, hits give low values 0.998 | S. cerevisiae deletion strains, locus YOR001W, strain rrp6, hits give low values 0.979 | S. cerevisiae deletion strains, locus YOR061W, strain CKA2, hits give low values 1.01 | S. cerevisiae deletion strains, locus YOR069W, strain VPS5, hits give low values 1 | S. cerevisiae deletion strains, locus YOR070C, strain gyp1, hits give low values 0.993 | S. cerevisiae deletion strains, locus YOR080W, strain dia2, hits give low values 0.956 | S. cerevisiae deletion strains, locus YOR083W, strain WHI5 (second series), hits give low values 1.02 | S. cerevisiae deletion strains, locus YOR083W, strain WHI5, hits give low values 1.01 | S. cerevisiae deletion strains, locus YOR106W, strain vam3, hits give low values 0.969 | S. cerevisiae deletion strains, locus YOR136W, strain idh2, hits give low values 1.01 | S. cerevisiae deletion strains, locus YOR144C, strain elg1, hits give low values 1 | S. cerevisiae deletion strains, locus YOR184W, strain ser1, hits give low values 1.01 | S. cerevisiae deletion strains, locus YOR231W, strain MKK1, hits give low values 1.04 | S. cerevisiae deletion strains, locus YOR265W, strain rbl2, hits give low values 0.963 | S. cerevisiae deletion strains, locus YOR270C, strain vph1, hits give low values 0.988 | S. cerevisiae deletion strains, locus YOR290C, strain snf2, hits give low values 0.952 | S. cerevisiae deletion strains, locus YOR316C, strain cot1, hits give low values 1.01 | S. cerevisiae deletion strains, locus YPL051W, strain arl3, hits give low values 0.949 | S. cerevisiae deletion strains, locus YPL055C, strain LGE1, hits give low values 0.998 | S. cerevisiae deletion strains, locus YPL078C, strain atp4, hits give low values 1.02 | S. cerevisiae deletion strains, locus YPL106C, strain sse1, hits give low values 0.929 | S. cerevisiae deletion strains, locus YPL240C, strain hsp82, hits give low values 0.974 | S. cerevisiae deletion strains, locus YPL241C, strain CIN2, hits give low values 0.998 and 1.01 | S. cerevisiae deletion strains, locus YPL256C, strain CLN2, hits give low values 1.09 | S. cerevisiae deletion strains, locus YPR119W, strain clb2, hits give low values 0.996 | S. cerevisiae deletion strains, locus YPR141C, strain kar3, hits give low values 0.992 | S. cerevisiae deletion strains, locus YPR163C, strain tif3, hits give low values 0.991 | S. cerevisiae deletion strains, locus YPR167C, strain met16, hits give low values 1 | S. cerevisiae deletion strains, strain wtn01, hits give low values 1.04 | S. cerevisiae strains, strain wild type, hits give low values 1
